# Measured values reported in PubChem BioAssay (NCATS).
# Results filed as inconclusive are left out. Activity calls are given as the source filed them. Calls come from the whole dose curve; as a rule, active = well fitted curve in the direction sought with a large enough effect; inconclusive = small, poorly fitted or top-dose-only effect, or another doubt; inactive = no such curve, though single readings can be large; an effect the other way counts as inactive or inconclusive.
# Assay: qHTS assay to identify small molecule inhibitors of chordoma cells - UCH-1 (AID 1259355); note: nearly all actives have a fitted effect of over 55% in size
# Conditions: UCH-1 chordoma viability, CellTiter-Glo, 48 h, combination, with auranofin plus four topoisomerase inhibitors; series mostly up to 46.1 µM; activity, negative = inhibition: at the top concentration
# Summary of the method: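 Seed 800 cells per well; incubate overnight at 37 C, 5% CO2. Add test compounds (15 concentrations), then the auranofin–topoisomerase-agent combination. Incubate 48hr, add CellTiter-Glo, wait 30min, read luminescence.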
# % is set by controls: 0 for no effect and ±100 for the full control effect.
SMILES,"activity, negative = inhibition",Potency
CN1CCN(C2Cc3ccccc3Sc3ccc(Cl)cc32)CC1 (stereo not drawn),12.7% (inactive),–
COc1ccccc1O,-22.5% (inactive),–
CC(=O)NC(Cc1ccccc1)C(=O)O (stereo not drawn),-4.81% (inactive),–
C[C@H]1O[C@@H](n2cc(F)c(=O)[nH]c2=O)[C@H](O)[C@@H]1O,6.37% (inactive),–
CC(=O)c1ccc2c(c1)N(CCCN(C)C)c1ccccc1S2,-4.47% [at 20.6 µM] (inactive),–
CCCCN(CCCC)CCCOC(=O)c1ccc(N)cc1,7.02% [at 20.6 µM] (inactive),–
NS(=O)(=O)c1cc2c(cc1Cl)NC(CSCc1ccccc1)=NS2(=O)=O,1.74% [at 20.6 µM] (inactive),–
COc1ccc2cc1Oc1cc3c(cc1OC)CC[N+](C)(C)[C@H]3Cc1ccc(cc1)Oc1c(OC)c(OC)cc3c1[C@@H](C2)[N+](C)(C)CC3,-1.39% (inactive),–
CCCCOC(=O)c1ccc(O)cc1,5.98% (inactive),–
CC[N+](CC)(CC)CCOc1ccc(/C=C/c2ccccc2)cc1,-14.5% (inactive),–
N[C@H](C(=O)O)c1ccc(O)cc1,-15.2% (inactive),–
C[C@H](N)[C@H](O)c1cccc(O)c1,-9.45% [at 20.6 µM] (inactive),–
CCN(CC)C(=O)Nc1ccc(OCC(O)CNC(C)(C)C)c(C(C)=O)c1 (stereo not drawn),3.37% (inactive),–
CCCCN1CCCC[C@H]1C(=O)Nc1c(C)cccc1C,-24.9% (inactive),–
O=C1NC(=O)[C@@]2(CCOc3ccc(F)cc32)N1,-14.7% (inactive),–
CC(C)(O)c1ccccc1CC[C@@H](SCC1(CC(=O)O)CC1)c1cccc(/C=C/c2ccc3ccc(Cl)cc3n2)c1,-0.448% (inactive),–
CCOc1ccc2ccccc2c1C(=O)N[C@@H]1C(=O)N2[C@@H]1SC(C)(C)[C@@H]2C(=O)O,0.594% [at 20.6 µM] (inactive),–

SMILES,"activity, negative = inhibition",Potency
COc1cc(C)c(Cc2cnc(N)nc2N)cc1OC,-22.4% (inactive),–
C[C@@H]1CN(c2c(F)c(F)c3c(=O)c(C(=O)O)cn(C4CC4)c3c2F)C[C@H](C)N1,-29.1% (inactive),–
C[C@](N)(Cc1ccc(O)cc1)C(=O)O,-12.2% (inactive),–
c1ccc2c(CC3=NCCN3)cccc2c1,-13.6% (inactive),–
O=C1OC(OC(=O)c2cccnc2Nc2cccc(C(F)(F)F)c2)c2ccccc21 (stereo not drawn),-0.989% (inactive),–
CC1(C)OC(=O)NC1=O,-21.6% (inactive),–
CN1CCOC(c2ccccc2)c2ccccc2C1 (stereo not drawn),14.4% [at 20.6 µM] (inactive),–
CCN(CC)CCSC(=O)C(c1ccccc1)c1ccccc1,–,inactive
CCCCCCCCCCCCOS(=O)(=O)O,-29% (inactive),–
O=C(O)c1ccccn1,-26.8% (inactive),–
C[C@@H]1CCN(C(=O)[C@H](CCCN=C(N)N)NS(=O)(=O)c2cccc3c2NC[C@H](C)C3)[C@@H](C(=O)O)C1,-4.3% (inactive),–
NC(=O)NC(=O)Cc1ccccc1,-30.2% (inactive),–
CCN(CC)CCNC(C(=O)OCCC(C)C)c1ccccc1 (stereo not drawn),-25.5% (inactive),–
Cc1cccc(C)c1NC(=O)CN(CC(=O)O)CC(=O)O,-3.89% (inactive),–
CCOC(=O)[C@H](CCc1ccccc1)N[C@@H](C)C(=O)N1C(=O)N(C)C[C@H]1C(=O)O,-4.23% (inactive),–
CN1CCCCC1CCN1c2ccccc2Sc2ccc(S(C)=O)cc21 (stereo not drawn),–,inactive
NCCNCCNCCNCCN,-21.5% (inactive),–

# Assay: qHTS assay to identify small molecule inhibitors of chordoma cells - UCH-2 (AID 1259356)
# Conditions: UCH-2 chordoma viability, CellTiter-Glo ATP luminescence, 48 h; series mostly up to 46.1 µM; activity change, negative = inhibition: at the top concentration
SMILES,"activity change, negative = inhibition",outcome
CN1CCN(C2Cc3ccccc3Sc3ccc(Cl)cc32)CC1 (stereo not drawn),-5.27% (inactive),–
COc1ccccc1O,0.558% (inactive),–
CC(=O)NC(Cc1ccccc1)C(=O)O (stereo not drawn),4.2% (inactive),–
C[C@H]1O[C@@H](n2cc(F)c(=O)[nH]c2=O)[C@H](O)[C@@H]1O,-12.9% (inactive),–
CC(=O)c1ccc2c(c1)N(CCCN(C)C)c1ccccc1S2,-3.31% [at 20.6 µM] (inactive),–
CCCCN(CCCC)CCCOC(=O)c1ccc(N)cc1,9.23% [at 20.6 µM] (inactive),–
NS(=O)(=O)c1cc2c(cc1Cl)NC(CSCc1ccccc1)=NS2(=O)=O,-11.6% [at 20.6 µM] (inactive),–
COc1ccc2cc1Oc1cc3c(cc1OC)CC[N+](C)(C)[C@H]3Cc1ccc(cc1)Oc1c(OC)c(OC)cc3c1[C@@H](C2)[N+](C)(C)CC3,1.2% (inactive),–
CCCCOC(=O)c1ccc(O)cc1,3.19% (inactive),–
CC[N+](CC)(CC)CCOc1ccc(/C=C/c2ccccc2)cc1,0.0213% (inactive),–
N[C@H](C(=O)O)c1ccc(O)cc1,0.707% (inactive),–
C[C@H](N)[C@H](O)c1cccc(O)c1,1.57% [at 20.6 µM] (inactive),–
CCN(CC)C(=O)Nc1ccc(OCC(O)CNC(C)(C)C)c(C(C)=O)c1 (stereo not drawn),0.228% (inactive),–
CCCCN1CCCC[C@H]1C(=O)Nc1c(C)cccc1C,-2.36% (inactive),–
O=C1NC(=O)[C@@]2(CCOc3ccc(F)cc32)N1,7.31% (inactive),–
CC(C)(O)c1ccccc1CC[C@@H](SCC1(CC(=O)O)CC1)c1cccc(/C=C/c2ccc3ccc(Cl)cc3n2)c1,7.62% (inactive),–
CCOc1ccc2ccccc2c1C(=O)N[C@@H]1C(=O)N2[C@@H]1SC(C)(C)[C@@H]2C(=O)O,10.8% [at 20.6 µM] (inactive),–

SMILES,"activity change, negative = inhibition",outcome
COc1cc(C)c(Cc2cnc(N)nc2N)cc1OC,13.6% (inactive),–
C[C@@H]1CN(c2c(F)c(F)c3c(=O)c(C(=O)O)cn(C4CC4)c3c2F)C[C@H](C)N1,6.48% (inactive),–
C[C@](N)(Cc1ccc(O)cc1)C(=O)O,11% (inactive),–
c1ccc2c(CC3=NCCN3)cccc2c1,-20.8% (inactive),–
O=C1OC(OC(=O)c2cccnc2Nc2cccc(C(F)(F)F)c2)c2ccccc21 (stereo not drawn),-1.24% (inactive),–
CC1(C)OC(=O)NC1=O,2.3% (inactive),–
CN1CCOC(c2ccccc2)c2ccccc2C1 (stereo not drawn),7.35% [at 20.6 µM] (inactive),–
CCN(CC)CCSC(=O)C(c1ccccc1)c1ccccc1,–,inactive
CCCCCCCCCCCCOS(=O)(=O)O,5.5% (inactive),–
O=C(O)c1ccccn1,10.5% (inactive),–
C[C@@H]1CCN(C(=O)[C@H](CCCN=C(N)N)NS(=O)(=O)c2cccc3c2NC[C@H](C)C3)[C@@H](C(=O)O)C1,2.24% (inactive),–
NC(=O)NC(=O)Cc1ccccc1,1.24% (inactive),–
CCN(CC)CCNC(C(=O)OCCC(C)C)c1ccccc1 (stereo not drawn),1.49% (inactive),–
Cc1cccc(C)c1NC(=O)CN(CC(=O)O)CC(=O)O,-12% (inactive),–
CCOC(=O)[C@H](CCc1ccccc1)N[C@@H](C)C(=O)N1C(=O)N(C)C[C@H]1C(=O)O,4.19% (inactive),–
CN1CCCCC1CCN1c2ccccc2Sc2ccc(S(C)=O)cc21 (stereo not drawn),–,inactive
NCCNCCNCCNCCN,6.06% (inactive),–
